In PubChem BioAssay AID492952 (Southern Research Specialized Biocontainment Screening …, 2010) one finds outcome data, which are given here for 77 molecules.

In all, about 2,300 compounds went through this assay and about 1,500 (65%) were called active. How the calls were made is not given here. The set was probably picked from earlier hits. This is one part of the list. Results with a measured potency or affinity are listed apart.

The nature of this experiment: replicating M. tuberculosis growth inhibition, dose response, non-replicating M. tuberculosis project, H37Rv (AID 492952).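 Further: Mycobacterium tuberculosis grown in culture; growth inhibition read after a week of incubation.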 The conditions noted are these: series mostly up to 50 µM.
For `N[C@@H](Cc1ccccc1)c1nnc(SC/C=C/c2ccccc2)o1`, the molecule was classed as inactive.
The result for `O=C(NCCc1ccccc1)c1nc(-c2cccs2)no1` reads “inactive”; that for `O=[N+]([O-])c1cncc([N+](=O)[O-])c1Nc1cccc(O)c1`, “inactive”.
The result for `O=S(=O)(NCc1cccnc1)c1ccc(Cl)c(Cl)c1Cl` reads “inactive”.
As to `Clc1ccc(OCCCCN2CCc3ccccc3C2)cc1`, the molecule was classed as inactive.
The result for `Clc1ccc(SCCOCCN2CCc3ccccc3C2)cc1` reads “inactive”; that for `CC1=NN(C(=O)c2ccccc2Cl)C(O)(c2ccccc2)C1` (configuration not stated), “inactive”.
As to `CC1=NN(C(=O)c2ccccc2)C(O)(c2ccc(Br)cc2)C1` (configuration not stated), the outcome was inactive.
Under `CCCCCCOc1ccc(N2C(=O)CC(N3CCN(C(=O)c4ccco4)CC3)C2=O)cc1` (configuration not stated) stands “inactive”; under `CCCOc1ccc(N2C(=O)CC(N3CCCC(C(=O)N4CCCC4)C3)C2=O)cc1` (configuration not stated), “inactive”.
The result for `COc1ccc(OC(=O)C2CC(=O)N(c3ccc(C)cc3)C2)cc1` (configuration not stated) reads “inactive”; that for `CCc1ccc(N2C(=O)CC(N3CCC(C(=O)OC)CC3)C2=O)cc1` (configuration not stated), “inactive”; that for `CCOc1ccc(N2CC(=O)Nc3ccccc3NCC2=O)cc1`, “inactive”.
The result for `C#CCOc1coc(COC(=O)c2ccccc2)cc1=O` reads “inactive”; that for `CSC1=N/C(=C\c2ccc3c(c2)OCO3)C(=O)S1`, “inactive”.
For `O=C1CC(N2CCC(c3nc4ccccc4o3)CC2)C(=O)N1` (configuration not stated), the outcome was inactive.
`NC(=O)/C(=N\OC(=O)c1ccco1)c1nc(-c2ccc(Br)cc2)cs1`: the call was inactive.
As for `Cc1[nH]n(-c2ccccc2)c(=O)c1C=Nc1cnc2ccccc2c1`, the outcome was inactive.
For the molecule `C/C(=N\NC(=O)CCc1ccccc1)C1C(=O)c2ccccc2C1=O`, the molecule was classed as inactive.
As to `CC(C)(C)c1ccc(S(=O)(=O)NNC(=O)c2cc3ccccc3[nH]2)cc1`, the outcome was inactive.
Under `Cc1ccc(S(=O)(=O)NCc2ccc(C(=O)NCCCN3CCC(Cc4ccccc4)CC3)cc2)cc1` stands “inactive”; under `CN(C)CCC(=O)N1c2ccccc2Sc2ccc(C(F)(F)F)cc21`, “inactive”.
Under `Oc1ccc(Br)cc1-c1ccn[nH]1` stands “inactive”; under `CC(NC(=O)c1cc2ccccc2oc1=O)c1ccccc1` (configuration not stated), “inactive”; under `Cc1ccc(C(C)NC(=O)c2cc3ccccc3oc2=O)cc1C` (configuration not stated), “inactive”.
Take `O=C(NC1CCOc2ccccc21)c1ccc(Cl)nc1` (configuration not stated): the outcome was inactive.
Take `CCOc1ccc(NC(=O)COc2ccc3c(c2)OCO3)cc1`: the molecule was called inactive.
Under `O=C(Nc1ccc([N+](=O)[O-])cc1)c1ccc(Cn2cc([N+](=O)[O-])cn2)cc1` stands “inactive”; under `C=CCOc1ccc(CNCCO)cc1OCC`, “inactive”; under `CC(C)(C)c1cc(CN2CCN(CCO)CC2)cc(C(C)(C)C)c1O`, “inactive”.
`CCn1c(O)c(C(=O)CC2NCCc3ccccc32)c(=O)n(CC)c1=S` (configuration not stated): the result was inactive.
Under `Cc1ccc(CNC(=O)c2cnccn2)cc1` stands “inactive”; under `Cc1ccc2nc(NC(=O)COC(=O)c3ccc(Br)o3)sc2c1`, “inactive”; under `O=C(NNc1nc2ccccc2s1)Nc1ccc(F)cc1`, “inactive”.
Under `CCN(CC)c1ccc(NC2CC(=O)N(CCc3ccc(OC)cc3)C2=O)cc1` (configuration not stated) stands “inactive”.
The result for `CC(C)(C)c1csc(NC(=O)c2ccccc2O)n1` reads “inactive”; that for `O=C(NCc1ccc2c(c1)OCO2)c1ccc(Cl)s1`, “inactive”; that for `CCCNC(=O)N1CCC(c2ccc3c(c2)OCO3)CC1`, “inactive”.
On to `Cc1ccc(NC(=O)COc2ccc3c(c2)CCC3)nc1`, for which the result was inactive.
The result for `O=C(CN1CCN(c2ccccc2O)CC1)Nc1ccc2c(c1)CCC2` reads “inactive”; that for `O=C1C=CC(=O)N1N(c1ccccc1)c1ccccc1`, “inactive”.
The result for `COc1ccc(C(=O)NNC2=C(C(=O)C(F)(F)F)CCC2)cc1` reads “inactive”; that for `CC1C/C(=N/N2C(=O)CSC2=S)CC(C)(C)C1` (configuration not stated), “inactive”; that for `O=C1CC(N2CCN(c3ccc(F)cc3)CC2)C(=O)N1Cc1ccccc1` (configuration not stated), “inactive”.
In the case of `Fc1ccc(N2CCN(Cc3nnc(-c4ccccc4)o3)CC2)cc1`, the call was inactive.
The result for `O=C(CN1CCN(c2ccc([N+](=O)[O-])cc2)CC1)Nc1ccccn1` reads “inactive”.
Regarding `O=C1CCCC(O)=C1C=Nc1ccc2c(c1)oc1ccccc12`, the result was inactive.
Under `C/C(=N\NC(=O)c1nn(C)cc1Cl)c1ccncc1` stands “inactive”; under `CCOC(=O)c1ccc(N=CC2=C(O)CC(C)(C)CC2=O)cc1`, “inactive”; under `O=C(Nc1ccc(Cl)cc1)C1CCCC1`, “inactive”.
Under `CSc1nc(=S)cc(C)[nH]1` stands “inactive”; under `CCOC(=O)Cn1cc(C#N)c2ccccc21`, “inactive”.
The result for `CSc1nnc(Cc2ccc3c(c2)OCO3)o1` reads “inactive”.
In the case of `CC(C)c1ccc(OCC(=O)NC2=NCCS2)cc1`, the call was inactive.
As for `O=S(=O)(Nc1nccs1)c1ccc(NCc2cc(Br)cc(Br)c2O)cc1`, the molecule was classed as inactive.
In the case of `COc1cc(C=O)ccc1OCCOCCOc1ccc(Cl)cc1`, the call was inactive.
Under `Cc1cccnc1NC(=O)C1COc2ccccc2O1` (configuration not stated) stands “inactive”.
The result for `COc1ccc(NC(=O)C2COc3ccccc3O2)cc1` (configuration not stated) reads “inactive”; that for `Cc1ccccc1NC(=O)C1COc2ccccc2O1` (configuration not stated), “inactive”.
Under `CCc1ccccc1NC(=O)C1COc2ccccc2O1` (configuration not stated) stands “inactive”.
For `CC(=O)c1cccc(NC(=O)C2COc3ccccc3O2)c1` (configuration not stated), the call was inactive.
Under `CCN(CC)C(=O)c1sc2nc(-c3ccccc3)ccc2c1N` stands “inactive”; under `O=C(COC(=O)c1ccccc1)NCc1cccs1`, “inactive”.
Under `C=CCn1c(O)c(C(C)=Nc2ccc(C(=O)OCC)cc2)c(=O)[nH]c1=O` stands “inactive”.
Under `Cc1cc(C)c2c(=O)n(CC(=O)Nc3cccc(Cl)c3C)sc2n1` stands “inactive”; under `CC1CCc2c(sc3nc(CSc4ncn[nH]4)[nH]c(=O)c23)C1` (configuration not stated), “inactive”; under `Cc1ccc(CC(=O)Nc2ccc(Cl)cn2)cc1`, “inactive”.
Regarding `Cc1ccc(NC(=O)CN(C)CC(=O)Nc2ccc(F)c(Cl)c2)cc1`, the molecule was called inactive.
For `Cc1nc2ccc(NC(=O)COc3cccc(F)c3)cc2s1`, the call was inactive.
Take `COc1ccc(N2C(=O)CC(Sc3nc4ccccc4s3)C2=O)cc1OC` (configuration not stated): the call was inactive.
As for `N#Cc1cc(N)ccc1-n1cccc1`, the result was inactive.
The result for `CCN1C(=O)CC(N2CCC(c3nc4ccccc4[nH]3)CC2)C1=O` (configuration not stated) reads “inactive”; that for `CC(C)(C)NCc1cc(Br)ccc1OCc1cccs1`, “inactive”; that for `CCCCOC(=O)c1ccc(OC(=O)c2cccnc2)cc1`, “inactive”.
As to `CC(C)CN1C(=O)/C(=C(/C#N)C(=O)NC2CCCCC2)c2ccccc21`, the outcome was inactive.
The result for `COc1cccc2sc(Nc3nnc(-c4cccs4)o3)nc12` reads “inactive”.
The result for `CC1(c2nnc(-c3ccc(F)cc3)o2)CC(c2cccc(Cl)c2)=NO1` (configuration not stated) reads “inactive”.
